Source: PubChem BioAssay (Tox21)
Several values for one entry are separate records, joined by “and”; a condition that tells them apart may be missing. Identical values can stand only once. Records with an inconclusive call do not appear. Activity calls are given as the source filed them. Unless noted, calls follow the shape of the dose curve; as a rule, active = well fitted curve in the direction sought with a large enough effect in the repeat runs; inconclusive = weak or mixed curves; inactive = no such curve, though single readings can be large; an effect the other way counts as inactive or inconclusive.

Key:
[1] = qHTS assay to identify small molecule agonists of the hypoxia (HIF-1) signaling pathway (AID 1224846; active = well fitted activation curve with a large enough effect in the signal ratio in the repeat runs, not every such curve was filed as active; the % refers to the signal ratio)
Outline: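 HRE-bla ME-180 cells (beta-lactamase reporter under hypoxia response element) were plated at 2,000 cells/well in medium with 0.5% dialyzed FBS, rested 5 hrs, then given compounds in DMSO for 17 hrs at 37C, 5% CO2. Reporter induction was read with CCF4-AM FRET substrate.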

[2] = qHTS assay to identify small molecule agonists of H2AX - cell viability counter screen (AID 1224847; calls by dose curve; also: nearly all actives have a fitted effect of over 30% in size; also: potency is read from the fitted curve at half-maximal effect)
Outline: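 Counter-screen for viability: CellTiter-Glo ATP luminescence read after 3 h compound treatment (15-point titration, 0.76% DMSO final) of CHO-K1 cells at 37C, with 30 min room-temperature reagent incubation.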

[3] = qHTS RealTime-Glo MT Cell Viability Assay in HepG2 cells - 24 hour (AID 1224867); also: nearly all actives have a fitted effect of over 50% in size
Outline: (§1)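 Viability was tracked continuously by NanoLuc luminescence from prosubstrate reduced by living HepG2 cells, at successive time points over 40 h of compound exposure. Cells with reagent were preincubated 5 h at 37 °C before compound addition.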

[4] = A CellTox Green Cytotoxicity Assay to monitor cytotoxicity in HEK293 cells - 0 hour (AID 1224869); also: nearly all actives have a fitted effect of over 50% in size
Outline: (§2)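 HEK293 cells premixed with CellTox Green dye were seeded at 600 cells/well and left 5 h at 37 C/5% CO2 before pin transfer of 23 nL compound in DMSO. Fluorescence from dye bound to dead-cell DNA was read during 40 h treatment.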

[5] = qHTS RealTime-Glo MT Cell Viability Assay in HepG2 cells - 40 hour (AID 1224870); also: nearly all actives have a fitted effect of over 50% in size
Outline: (§3)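 HepG2 cells mixed with RealTime-Glo MT reagents (NanoLuc plus cell-permeant prosubstrate) were seeded at 600 cells/well, incubated 5 h at 37 C/5% CO2, then pinned with compounds in DMSO; nonlytic luminescence tracked viability during 40 h treatment.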

[6] = qHTS RealTime-Glo MT Cell Viability Assay in HEK293 cells - 16 hour (AID 1224872); also: nearly all actives have a fitted effect of over 50% in size; also: potency is read from the fitted curve at half-maximal effect
Outline: (§4)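 Viability tracked continuously by luminescence as live cells reduce a prosubstrate for NanoLuc; HEK293 cells preincubated 5 h, compound-treated at 37 C, and read at 0, 8, 16, 24, 32 and 40 h.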

[7] = qHTS RealTime-Glo MT Cell Viability Assay in HepG2 cells - 8 hour (AID 1224873); also: nearly all actives have a fitted effect of over 55% in size
Outline: as §3

[8] = qHTS RealTime-Glo MT Cell Viability Assay in HEK293 cells - 40 hour (AID 1224874); conditions: RealTime-Glo luminescence; max response: active compounds read low; also: nearly all actives have a fitted effect of over 50% in size; also: potency is read from the fitted curve at half-maximal effect
Outline: (§5)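 HEK293 cells mixed with RealTime-Glo reagents (NanoLuc plus cell-permeant prosubstrate) at 600 cells/well, preincubated 5 h at 37 C/5% CO2, then given 23 nL compound in DMSO. Nonlytic luminescence from viable cells was read at 0, 8, 16, 24, 32 and 40 h.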

[9] = A CellTox Green Cytotoxicity Assay to monitor cytotoxicity in HEK293 cells - 24 hour (AID 1224875); also: nearly all actives have a fitted effect of over 45% in size; also: potency is read from the fitted curve at half-maximal effect
Outline: as §2

[10] = A CellTox Green Cytotoxicity Assay to monitor cytotoxicity in HepG2 cells - 16 hour (AID 1224876); also: nearly all actives have a fitted effect of over 45% in size
Outline: (§6)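 HepG2 cells were seeded together with the CellTox Green dye at 600 cells/well, left 5 h at 37 C/5% CO2, then given compounds in DMSO. Fluorescence from dye bound to dead-cell DNA was read repeatedly over 40 h of treatment at 37 C.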

[11] = qHTS RealTime-Glo MT Cell Viability Assay in HepG2 cells - 32 hour (AID 1224877); also: nearly all actives have a fitted effect of over 55% in size
Outline: as §1

[12] = A CellTox Green Cytotoxicity Assay to monitor cytotoxicity in HepG2 cells - 24 hour (AID 1224878); also: nearly all actives have a fitted effect of over 45% in size
Outline: as §6

[13] = A CellTox Green Cytotoxicity Assay to monitor cytotoxicity in HepG2 cells - 40 hour (AID 1224879); also: nearly all actives have a fitted effect of over 40% in size; also: potency is read from the fitted curve at half-maximal effect
Outline: as §6

[14] = qHTS RealTime-Glo MT Cell Viability Assay in HEK293 cells - 0 hour (AID 1224880); also: nearly all actives have a fitted effect of over 45% in size; also: potency is read from the fitted curve at half-maximal effect
Outline: as §5

[15] = qHTS assay to identify small molecule antagonists of the estrogen related receptor (ERR) signaling pathway from Tox21 library (AID 1224848); also: nearly all actives have a fitted effect of over 50% in size; also: potency is read from the fitted curve at half-maximal effect
Outline: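 Cells: ERR line, 2,000/well; 6 h preincubation 37 C/5% CO2. Cpd in DMSO via pin tool; 18 h, 37 C. ONE-Glo, 30 min RT, luminescence.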

[16] = qHTS assay to identify small molecule agonists of the estrogen related receptor (ERR) signaling pathway from Tox21 library (AID 1224849; calls by dose curve; also: nearly all actives have a fitted effect of over 15% in size); conditions: ERR reporter cell line, ONE-Glo luciferase, 18 h; at 92.4 µM (top of the series) unless noted
Outline: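 ERR reporter cell line (NTP) seeded, rested 6 h at 37 C/5% CO2, then pinned with Tox21 compounds in DMSO. After 18 h at 37 C, ONE-Glo luciferase luminescence was read following 30 min at room temperature.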

[17] = qHTS RealTime-Glo MT Cell Viability Assay in HEK293 cells - 32 hour (AID 1224868); also: nearly all actives have a fitted effect of over 50% in size; also: potency is read from the fitted curve at half-maximal effect
Outline: as §4

[18] = qHTS assay to identify small molecule agonists of H2AX (AID 1224845; active = well fitted activation curve with a large enough effect in the signal ratio in the repeat runs, not every such curve was filed as active; the % refers to the signal ratio)
Outline: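 Wild-type CHO-K1 cells plated overnight, then exposed 3 hr at 37C to compounds at 15 concentrations (0.76% DMSO). Lysed, then HTRF anti-pH2AX(S139)-cryptate/anti-H2AX-d2 detection after 24 hr at room temperature; emissions 665 and 620 nm.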

[19] = A CellTox Green Cytotoxicity Assay to monitor cytotoxicity in HEK293 cells - 40 hour (AID 1224871); also: nearly all actives have a fitted effect of over 45% in size; also: potency is read from the fitted curve at half-maximal effect
Outline: as §2
% is scaled to controls: 0 for no effect and ±100 for the full control effect.

CCCCCCCCCCCCCCCBr
inactive: outcome [1] | Potency [2] | Potency [3] | Potency [4] | Potency [5] | Potency [6] | Potency [7] | max response [8] -1.7% | Potency [9] | Potency [10] | Potency [11] | Potency [12] | Potency [13] | Potency [14]

O=C(O)COC(=O)Cc1ccccc1Nc1c(Cl)cccc1Cl
inactive: outcome [1] | Potency [2] | Potency [15] | activity change, positive = activation [16] 1.12% [at 42.5 µM] | Potency [3] | Potency [17] | Potency [4] | Potency [5] | Potency [6] | Potency [7] | max response [8] 5.48% | Potency [9] | Potency [10] | Potency [11] | Potency [13] | Potency [14]

O=[N+]([O-])c1cccc(Cl)c1Cl
inactive: outcome [1] | Potency [2] | Potency [15] | activity change, positive = activation [16] 2.5% | Potency [3] | Potency [17] | Potency [4] | Potency [5] | Potency [6] | Potency [7] | max response [8] -16.4% | Potency [10] | Potency [12] | Potency [13] | Potency [14]

CN1CCC(=C2c3ccccc3C=Cc3ccccc32)CC1
active: Potency [13] 26.8 µM
inactive: Potency [18] | Potency [2] | Potency [15] | activity change, positive = activation [16] 5.98% [at 42.5 µM] | Potency [4] | Potency [6] | Potency [7] | Potency [9] | Potency [14]

CC(C)=CCCC(C)CC=O (configuration not stated)
inactive: Potency [18] | Potency [2] | Potency [3] | Potency [17] | Potency [4] | Potency [5] | Potency [6] | Potency [7] | max response [8] -1.27% | Potency [9] | Potency [10] | Potency [11] | Potency [12] | Potency [14]

Cn1sccc1=O
inactive: Potency [2] | activity change, positive = activation [16] -14.6% and -29.4% | Potency [3] | Potency [4] | Potency [5] | Potency [19] | Potency [6] | Potency [7] | Potency [9] | Potency [10] | Potency [11] | Potency [14]
active: Potency [15] 48.6 µM

O=C(O)Cc1sc(-c2ccccc2)nc1-c1ccc(Cl)cc1
inactive: Potency [2] | activity change, positive = activation [16] -15.3% [at 42.5 µM] | Potency [3] | Potency [17] | Potency [4] | Potency [5] | Potency [19] | Potency [6] | Potency [7] | max response [8] 0.938% | Potency [9] | Potency [10] | Potency [11] | Potency [12] | Potency [13]

CN(C)CC[C@@H](c1ccc(Br)cc1)c1ccccn1
inactive: Potency [2] | Potency [17] | Potency [4] | Potency [5] | Potency [19] | Potency [6] | Potency [7] | max response [8] -14.2% | Potency [9] | Potency [10] | Potency [11] | Potency [12] | Potency [13] | Potency [14]

Nc1ccc(C(=O)N2CC3CC(CN(Cc4ccccc4)C3)C2)cc1
inactive: Potency [18] | Potency [2] | Potency [15] | activity change, positive = activation [16] -11% [at 42.5 µM] | Potency [3] | Potency [17] | Potency [4] | Potency [5] | Potency [19] | Potency [6] | Potency [7] | max response [8] -8.65% | Potency [9] | Potency [10] | Potency [11] | Potency [13] | Potency [14]

CCCCCOC(=O)c1ccc(O)cc1
inactive: Potency [18] | Potency [15] | Potency [3] | Potency [4] | Potency [5] | Potency [7] | Potency [14]
active: Potency [2] 114 µM | activity change, positive = activation [16] 37.7% | Potency [17] 44.2 µM | Potency [19] 49.6 µM | Potency [6] 44.2 µM | Potency [8] 44.2 µM | Potency [9] 49.6 µM

CCCOc1ccc2nc(NC(=O)OC)[nH]c2c1
active: Potency [13] 0.477 µM
inactive: outcome [1] | Potency [2] | Potency [3] | Potency [4] | Potency [5] | Potency [6] | Potency [9] | Potency [10] | Potency [11] | Potency [12] | Potency [14]

C=CC(=O)OCCOC(=O)CCC(=O)O
inactive: Potency [18] | Potency [15] | Potency [17] | Potency [4] | Potency [5] | Potency [6] | Potency [7] | max response [8] 19.5% | Potency [9] | Potency [11] | Potency [13] | Potency [14]
active: activity change, positive = activation [16] 67.1%

O=[N+]([O-])c1cc[n+]([O-])cc1
inactive: Potency [17] | Potency [4] | Potency [19] | max response [8] -21.4% | Potency [9] | Potency [12] | Potency [13] | Potency [14]

ClC(Cl)(Cl)c1ccc(C(Cl)(Cl)Cl)cc1
inactive: Potency [3] | Potency [17] | Potency [4] | Potency [5] | Potency [6] | Potency [7] | max response [8] -9.34% | Potency [9] | Potency [10] | Potency [11] | Potency [12] | Potency [13] | Potency [14]

COCCOCCOCCOCCOC
inactive: Potency [18] | Potency [2] | Potency [3] | Potency [17] | Potency [4] | Potency [5] | Potency [19] | Potency [6] | Potency [7] | max response [8] -6.35% | Potency [9] | Potency [10] | Potency [11] | Potency [14]

Cc1ncsc1CCO
inactive: outcome [1] | Potency [2] | Potency [3] | Potency [4] | Potency [5] | Potency [19] | Potency [6] | Potency [7] | max response [8] 14.2% | Potency [9] | Potency [10] | Potency [11] | Potency [12] | Potency [13] | Potency [14]

O=C1Nc2cc(Cl)ccc2Oc2ccccc21
inactive: Potency [17] | Potency [4] | Potency [5] | Potency [19] | Potency [7] | max response [8] 5.17% | Potency [9] | Potency [10] | Potency [11] | Potency [13] | Potency [14]

N#CCCNCCC#N
inactive: Potency [18] | Potency [2] | Potency [3] | Potency [4] | Potency [5] | Potency [19] | Potency [6] | max response [8] 6.76% | Potency [9] | Potency [10] | Potency [11] | Potency [12] | Potency [13] | Potency [14]

COCCCCCCCCOCCC[Si](C)(O[Si](C)(C)C)O[Si](C)(C)C
inactive: Potency [18] | outcome [1] | Potency [3] | Potency [4] | Potency [9] | Potency [10] | Potency [11] | Potency [12] | Potency [14]
active: Potency [17] 3.89 µM | Potency [8] 2.75 µM

Cc1cc(O)ccc1N
active: Potency [17] 49.2 µM | Potency [19] 34.9 µM | Potency [6] 49.2 µM | Potency [8] 43.9 µM | Potency [9] 34.9 µM | Potency [14] 12.4 µM
inactive: outcome [1] | activity change, positive = activation [16] -16.6% | Potency [3] | Potency [4] | Potency [5] | Potency [10] | Potency [11] | Potency [12] | Potency [13]

CC1(C)CCC(C)(C)c2cc(NC(=O)c3ccc(C(=O)O)cc3)ccc21
inactive: outcome [1] | Potency [2] | Potency [4] | Potency [5] | Potency [19] | Potency [7] | Potency [9] | Potency [10] | Potency [11] | Potency [12] | Potency [13]

CCCCc1cc2ccccc2c(OCCN(C)C)n1
inactive: Potency [18] | outcome [1] | Potency [3] | Potency [4] | Potency [5] | Potency [7] | Potency [11] | Potency [14]
active: Potency [19] 21.3 µM

C[C@@H](C1=C(CCN(C)C)Cc2ccccc21)c1ccccn1
inactive: Potency [18] | Potency [2] | Potency [3] | Potency [17] | Potency [4] | Potency [5] | Potency [19] | Potency [7] | max response [8] -16.8% | Potency [9] | Potency [10] | Potency [11] | Potency [12] | Potency [14]

CC(C)c1ccc2c(C(C)C)cc(C(C)C)c(S(=O)(=O)O)c2c1
inactive: Potency [18] | Potency [3] | Potency [17] | Potency [4] | Potency [6] | Potency [7] | max response [8] -12.5% | Potency [10] | Potency [12] | Potency [14]
